HTR2A ag – mouse Htr2a agonists via beta-arrestin recruitment, primary screen, cell-based, luminescence; 5-hydroxytryptamine receptor 2A (Mus musculus), P35363; CHO-K1 mHTR2A beta-arrestin complementation; percent of 30 µM serotonin response; activation, % at 7.6 µM; AID 624169, 2012; actives 0.66% (n = 360,000);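 active = activation above a run cutoff, the mean activation of all tested compounds plus 3 SD, cut at about 14% in these data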;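 note: 0% = plate median of compound wells and 100% = 30 µM serotonin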
CRFR2-BP antag – antagonists of CRF-BP/CRF-R2 complex, primary screen, cell-based, HEK293, calcium dye fluorescence, uHTS | CRF-induced calcium fluorescence | inhibition, % at 11.8 µM | actives 0.59% (n = 350,000);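 active = inhibition of the ligand-induced calcium signal above about 50% at the single tested concentration, limit read from the data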
NOD2 RIPK2 PPI – NOD2-RIPK2 binding disruptors in cells, primary screen, fluorescence, CHO cells, BLA complementation | Receptor-interacting serine/threonine-protein kinase 2 (Homo sapiens), O43353 | CCF4 ratio | inhibition, % at 4.98 µM | actives 0.38% (n = 360,000) | AID 624267, 2012; in the data active = inhibition above about 21%;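 note: 0% = vehicle only and 100% = reference blocker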
TLR9-MyD88 block – inhibitors of TLR9-MyD88 association in cells, primary screen, cell-based, CHO, BLA complementation, fluorescence; Toll-like receptor 9 (Homo sapiens) + Myeloid differentiation primary response protein …; CCF4 FRET ratio; inhibition, % at 4.98 µM; actives 0.21% (n = 340,000);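 active = inhibition above the mean over all tested compounds plus 3 SD, cut at about 21% in these data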;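 note: 0% = DMSO only wells and 100% = clavulanate BLA inhibitor control wells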
TLR4-MyD88 BLA – inhibitors of TLR4-MyD88 association in cells, primary screen, cell-based, HeLa CL3-4, BLA complementation, FRET ratio. HeLa CL3-4 TLR4/MyD88 BLA complementation. inhibition, % at 8.4 µM. actives 0.18% (n = 200,000); in the data active = inhibition above about 25%;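 note: 0% = vehicle and 100% = reference inhibitor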
ABHD5-PLIN5 inh – ABHD5-PLIN5 interaction inhibitors, primary screen, cell lysate, split luciferase complementation, luminescence | Split G. princeps luciferase complementation, 4 h | actives 0.78% (n = 360,000) | inhibition, % at 4 µM | Perilipin-5 (Homo sapiens) + 1-acylglycerol-3-phosphate O-acyltransferase ABHD5 (Homo … | AID 602281, 2012;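 active = inhibition above the mean inhibition across every tested compound plus 3 SD, cut at about 22% in these data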;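 note: 0% = DMSO only wells and the 100% control is not disclosed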
Target sequence (Q00G26 whole entry, looked up): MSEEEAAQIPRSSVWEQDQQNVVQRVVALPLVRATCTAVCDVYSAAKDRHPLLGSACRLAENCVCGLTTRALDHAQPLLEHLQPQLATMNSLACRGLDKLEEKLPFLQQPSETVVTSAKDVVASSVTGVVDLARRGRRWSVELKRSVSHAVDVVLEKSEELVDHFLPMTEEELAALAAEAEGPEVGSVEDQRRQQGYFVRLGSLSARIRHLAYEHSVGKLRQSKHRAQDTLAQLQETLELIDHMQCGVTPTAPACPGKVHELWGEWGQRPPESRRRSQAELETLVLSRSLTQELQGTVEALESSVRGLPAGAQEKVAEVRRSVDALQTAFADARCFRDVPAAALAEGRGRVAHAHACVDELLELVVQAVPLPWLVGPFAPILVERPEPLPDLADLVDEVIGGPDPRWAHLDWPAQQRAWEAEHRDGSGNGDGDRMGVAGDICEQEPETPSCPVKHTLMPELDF
Target sequence (Q8WTS1 whole entry, looked up): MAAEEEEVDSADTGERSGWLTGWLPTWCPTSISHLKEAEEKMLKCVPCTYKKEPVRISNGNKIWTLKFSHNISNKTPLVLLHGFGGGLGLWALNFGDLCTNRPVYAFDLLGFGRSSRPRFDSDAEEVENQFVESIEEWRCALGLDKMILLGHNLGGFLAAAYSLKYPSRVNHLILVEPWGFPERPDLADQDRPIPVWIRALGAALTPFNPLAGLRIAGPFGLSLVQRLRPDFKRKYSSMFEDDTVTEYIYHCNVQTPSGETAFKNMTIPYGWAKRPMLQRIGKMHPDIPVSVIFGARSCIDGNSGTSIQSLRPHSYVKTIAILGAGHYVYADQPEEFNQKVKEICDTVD
TLR9-MyD88 conf – TLR9-MyD88 association inhibitors, retest, confirmation, cell-based, CHO, BLA complementation, fluorescence, triplicate; shares compounds with TLR9-MyD88 block; CCF4 FRET ratio; inhibition, % at 4.98 µM; actives 51% (n = 680); AID 540250, 2011;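 active = mean inhibition across three repeats above about 21% taken from the earlier screen, limit read from the data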;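 note: blue over green emission ratio reports constitutive TLR9 MyD88 association via BLA complementation; 0% = DMSO vehicle wells and 100% = clavulanate BLA inhibitor wells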
BLA nonselective – beta-lactamase reporter inhibitors in CHO cells, artefact control for TLR9-MyD88 binding inhibitor project, cell-based, fluorescence. shares compounds with TLR9-MyD88 block. CHO-BLA cells, CCF4 FRET ratio, BLA reporter. inhibition, % at 4.98 µM. actives 7% (n = 680);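 active = mean inhibition above a 50% cutoff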;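 note: counterscreen of TLR9-MyD88 hits on CMV-driven BLA in CHO-K1 cells; 0% = DMSO alone and 100% = clavulanate blocking BLA; higher means less blue over green ratio so more BLA blockade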
TLR9 CHO tox – CHO cell viability loss – luminescence, single concentration, cytotoxicity control for TLR9-MyD88 binding inhibitor project. AID 588336, 2011. shares compounds with TLR9-MyD88 block. TLR9-MyD88 CHO cells cytotoxicity. inhibition, % at 4.98 µM. actives 39% (n = 680); in the data active = inhibition above about 11%
Active calls of the source: *; · = no result given. In the library only some 2.4% were active in any assay of this set; here they are far more common.

SMILES	HTR2A ag	CRFR2-BP antag	NOD2 RIPK2 PPI	TLR9-MyD88 block	TLR4-MyD88 BLA	ABHD5-PLIN5 inh	TLR9-MyD88 conf	BLA nonselective	TLR9 CHO tox
CN(C)c1ccc(C=C2C(=O)OC(C)(C(C)(C)C)OC2=O)cc1 (stereo not drawn)	4	48	2	10	10	10	·	·	·
CSc1ccc(/C=N/n2c(COc3ccccc3)n[nH]c2=S)cc1	-8	7	-2	22*	·	-8	-1	1	6
CCOC(=O)[C@]12CCC=C1N(Cc1ccc(Cl)cc1Cl)C(=O)[C@H](CC(=O)NCCCN1CCCC1=O)C2	3	·	-2	·	·	1	·	·	·
COc1ccc(C2C=C(c3ccccc3)Nc3nnnn32)cc1 (stereo not drawn)	1	-21	-2	24*	1	4	4	1	-1
CC(=O)C1=C(C)NC(SCC(=O)c2ccc(Cl)c(Cl)c2)=C(C#N)C1c1ccco1 (stereo not drawn)	-5	-19	4	21*	18	-1	7	8	9
Cc1ccc(-n2nc3c(c2NC(=O)c2c(F)cccc2Cl)CS(=O)(=O)C3)cc1C	-5	-3	21	22*	·	-1	11	16	4
CCCC(=O)Nc1ccc2c(c1)nc(CCN1CCN(c3ccccn3)CC1)n2C	-9	7	-5	27*	·	-4	2	3	3
C[C@H](OC(=O)c1[nH]cnc1C(=O)N1CCN(C(=O)OC(C)(C)C)CC1)c1ccccc1	-3	7	0	-3	·	-13	·	·	·
C=CCCCCCCCCc1nc(SCC(=O)O)n[nH]1	-3	-10	1	32*	·	0	-5	-1	1
COc1ccc(CNn2c(-c3cccs3)nc3ccccc3c2=O)cc1OC	0	-35	-12	22*	-1	0	1	1	12*
Cc1cc(C)n2c(Nc3c(C)cccc3C)c(CC(C)C)nc2n1	-1	·	-10	·	·	6	·	·	·
O=Nc1c(O)n(Cc2cccc(Cl)c2)c2ccccc12	11	-22	20	26*	4	-6	18	16	14*
CN1CCN(c2ncnc3c2ncn3[C@H]2CN(Cc3ccc(Cl)cc3)C[C@@H](CO)O2)CC1	2	·	-6	·	·	14	·	·	·
CCC(C)COC(=O)C(C#N)c1nc2ccccc2nc1N1CCCCC1 (stereo not drawn)	-4	-12	-5	-5	-2	5	·	·	·
O=C(Nc1nc2c(s1)CN(Cc1ccccc1)CC2)c1cccc(S(=O)(=O)N2CCc3ccccc32)c1	6	-92	8	28*	19	8	5	6	-2
COc1ccc(OC)c(NC(=O)c2cnc3n(c2=O)CCS3)c1	0	-3	-10	4	0	6	·	·	·
Cc1nn(C)c(C)c1/C=N/NC(=O)CCn1nc(C)c([N+](=O)[O-])c1C	-2	4	-1	28*	-4	-7	-2	1	-1
CC(C)Cn1c(O)c2ccc(C(=O)N=NC(=O)c3cccnc3)cc2c1O	4	3	-2	4	9	-1	·	·	·
COC(=O)C1(C(=O)OC)c2ncccc2N(S(=O)(=O)c2ccc(C)cc2)C1CC(=O)c1ccccc1 (stereo not drawn)	-5	·	-13	·	·	5	·	·	·
O=C(NCC1CCCO1)c1cccc2c1C(=O)c1ccc(N3CCC(Cc4ccccc4)CC3)cc1S2(=O)=O (stereo not drawn)	8	-16	51*	32*	·	9	23*	25	10

Compound activity as filed in PubChem.
